# Assay results as given in the supplement of paper PMC4466140.
# Columns and labels:
# Experiment in all cases: SPOT peptide array binding signal intensity (averaged, normalized) (arbitrary units (background-subtracted, floor 0; scale differs between SH3 domains)); higher = stronger binding of the SH3 domain to the peptide
# AgAbp1 = target: AgAbp1
# Summary of the method: (§1)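 Spot intensities were captured after detection with anti-GST antibody, an HRP-linked anti-mouse secondary and luminol, and quantified with Genespotter. The probes were GST-fused SH3 domains from four yeast species, produced in E. coli BL21(DE3), purified on glutathione Sepharose and incubated at 10 μg/ml overnight at 4°C on cellulose-bound synthetic 15-mer peptides with cysteines replaced by serines. Binding signal is the normalized, background-subtracted spot intensity averaged over replicates, and its arbitrary units differ between domains.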
# AgBbc1 = target: AgBbc1
# Summary of the method: as §1
# AgBem1-D1 = target: AgBem1-D1
# Summary of the method: as §1
# AgBzz1-D1 = target: AgBzz1-D1
# Summary of the method: as §1
# AgBzz1-D2 = target: AgBzz1-D2
# Summary of the method: as §1
# AgCyk3 = target: AgCyk3
# Summary of the method: as §1
# AgFus1 = target: AgFus1
# Summary of the method: as §1
# AgHof1 = target: AgHof1
# Summary of the method: as §1
# AgHse1 = target: AgHse1
# Summary of the method: as §1
# AgLsb1 = target: AgLsb1
# Summary of the method: as §1
# AgLsb4 = target: AgLsb4
# Summary of the method: as §1
# AgMyo5 = target: AgMyo5
# Summary of the method: as §1
# AgNbp2 = target: AgNbp2
# Summary of the method: as §1
# AgRvs167 = target: AgRvs167
# Summary of the method: as §1
# AgSho1 = target: AgSho1
# Summary of the method: as §1
# AgSla1-D1-D2 = target: AgSla1-D1-D2
# Summary of the method: as §1
# AgSla1-D3 = target: AgSla1-D3
# Summary of the method: as §1
# CaAbp1-D1 = target: CaAbp1-D1
# Summary of the method: as §1
# CaAbp1-D2 = target: CaAbp1-D2
# Summary of the method: as §1
# CaBbc1 = target: CaBbc1
# Summary of the method: as §1
# CaBem1-D1 = target: CaBem1-D1
# Summary of the method: as §1
# CaBzz1-D1 = target: CaBzz1-D1
# Summary of the method: as §1
# CaBzz1-D2 = target: CaBzz1-D2
# Summary of the method: as §1
# CaCyk3 = target: CaCyk3
# Summary of the method: as §1
# CaFus1 = target: CaFus1
# Summary of the method: as §1
# CaHof1 = target: CaHof1
# Summary of the method: as §1
# CaHse1 = target: CaHse1
# Summary of the method: as §1
# CaLsb1 = target: CaLsb1
# Summary of the method: as §1
# CaLsb4 = target: CaLsb4
# Summary of the method: as §1
# CaMyo5 = target: CaMyo5
# Summary of the method: as §1
# CaNbp2 = target: CaNbp2
# Summary of the method: as §1
# CaRvs167 = target: CaRvs167
# Summary of the method: as §1
# CaRvs167-3 = target: CaRvs167-3
# Summary of the method: as §1
# CaSho1 = target: CaSho1
# Summary of the method: as §1
# CaSla1-D1-D2 = target: CaSla1-D1-D2
# Summary of the method: as §1
# CaSla1-D3 = target: CaSla1-D3
# Summary of the method: as §1
# ScAbp1 = target: ScAbp1
# Summary of the method: as §1
# ScBbc1 = target: ScBbc1
# Summary of the method: as §1
# ScBem1-D1 = target: ScBem1-D1
# Summary of the method: as §1
# ScBzz1-D1 = target: ScBzz1-D1
# Summary of the method: as §1
# ScBzz1-D2 = target: ScBzz1-D2
# Summary of the method: as §1
# ScCyk3 = target: ScCyk3
# Summary of the method: as §1
# ScFus1 = target: ScFus1
# Summary of the method: as §1
# ScHof1 = target: ScHof1
# Summary of the method: as §1
# ScHse1 = target: ScHse1
# Summary of the method: as §1
# ScLsb1 = target: ScLsb1
# Summary of the method: as §1
# ScLsb2 = target: ScLsb2
# Summary of the method: as §1
# ScLsb3 = target: ScLsb3
# Summary of the method: as §1
# ScLsb4 = target: ScLsb4
# Summary of the method: as §1
# ScMyo3 = target: ScMyo3
# Summary of the method: as §1
# ScMyo5 = target: ScMyo5
# Summary of the method: as §1
# ScNbp2 = target: ScNbp2
# Summary of the method: as §1
# ScPex13 = target: ScPex13
# Summary of the method: as §1
# ScRvs167 = target: ScRvs167
# Summary of the method: as §1
# ScSho1 = target: ScSho1
# Summary of the method: as §1
# ScSla1-D1-D2 = target: ScSla1-D1-D2
# Summary of the method: as §1
# ScSla1-D3 = target: ScSla1-D3
# Summary of the method: as §1
# SpAbp1-D1 = target: SpAbp1-D1
# Summary of the method: as §1
# SpBbc1 = target: SpBbc1
# Summary of the method: as §1
# SpBzz1-D1 = target: SpBzz1-D1
# Summary of the method: as §1
# SpBzz1-D2 = target: SpBzz1-D2
# Summary of the method: as §1
# SpCyk3 = target: SpCyk3
# Summary of the method: as §1
# SpHof1 = target: SpHof1
# Summary of the method: as §1
# SpHof1-2 = target: SpHof1-2
# Summary of the method: as §1
# SpHof1-3 = target: SpHof1-3
# Summary of the method: as §1
# SpHse1 = target: SpHse1
# Summary of the method: as §1
# SpLsb1 = target: SpLsb1
# Summary of the method: as §1
# SpLsb4 = target: SpLsb4
# Summary of the method: as §1
# SpMyo1 = target: SpMyo1
# Summary of the method: as §1
# SpNbp2 = target: SpNbp2
# Summary of the method: as §1
# SpPex13 = target: SpPex13
# Summary of the method: as §1
# SpRvs167 = target: SpRvs167
# Summary of the method: as §1
# SpSla1-D1-D2 = target: SpSla1-D1-D2
# Summary of the method: as §1
# SpSla1-D3 = target: SpSla1-D3
# Summary of the method: as §1
binder,measurement,setting,value
KMSRSPPRPPSLKII,SPOT peptide array binding signal intensity,AgAbp1,329
same,SPOT peptide array binding signal intensity,AgBbc1,145
same,SPOT peptide array binding signal intensity,AgBem1-D1,707
same,SPOT peptide array binding signal intensity,AgBzz1-D1,85.5
same,SPOT peptide array binding signal intensity,AgBzz1-D2,35
same,SPOT peptide array binding signal intensity,AgCyk3,4
same,SPOT peptide array binding signal intensity,AgFus1,180
same,SPOT peptide array binding signal intensity,AgHof1,17
same,SPOT peptide array binding signal intensity,AgHse1,99
same,SPOT peptide array binding signal intensity,AgLsb1,20
same,SPOT peptide array binding signal intensity,AgLsb4,≤ 0
same,SPOT peptide array binding signal intensity,AgMyo5,10.5
same,SPOT peptide array binding signal intensity,AgNbp2,1350
same,SPOT peptide array binding signal intensity,AgRvs167,4.5
same,SPOT peptide array binding signal intensity,AgSho1,228
same,SPOT peptide array binding signal intensity,AgSla1-D1-D2,25
same,SPOT peptide array binding signal intensity,AgSla1-D3,9.25
same,SPOT peptide array binding signal intensity,CaAbp1-D1,734
same,SPOT peptide array binding signal intensity,CaAbp1-D2,1170
same,SPOT peptide array binding signal intensity,CaBbc1,564
same,SPOT peptide array binding signal intensity,CaBem1-D1,83
same,SPOT peptide array binding signal intensity,CaBzz1-D1,1880
same,SPOT peptide array binding signal intensity,CaBzz1-D2,466
same,SPOT peptide array binding signal intensity,CaCyk3,36
same,SPOT peptide array binding signal intensity,CaFus1,974
same,SPOT peptide array binding signal intensity,CaHof1,0.5
same,SPOT peptide array binding signal intensity,CaHse1,58.5
same,SPOT peptide array binding signal intensity,CaLsb1,2.5
same,SPOT peptide array binding signal intensity,CaLsb4,588
same,SPOT peptide array binding signal intensity,CaMyo5,44.5
same,SPOT peptide array binding signal intensity,CaNbp2,1320
same,SPOT peptide array binding signal intensity,CaRvs167,68
same,SPOT peptide array binding signal intensity,CaRvs167-3,≤ 0
same,SPOT peptide array binding signal intensity,CaSho1,939
same,SPOT peptide array binding signal intensity,CaSla1-D1-D2,337
same,SPOT peptide array binding signal intensity,CaSla1-D3,258
same,SPOT peptide array binding signal intensity,ScAbp1,178
same,SPOT peptide array binding signal intensity,ScBbc1,69.5
same,SPOT peptide array binding signal intensity,ScBem1-D1,8
same,SPOT peptide array binding signal intensity,ScBzz1-D1,57
same,SPOT peptide array binding signal intensity,ScBzz1-D2,25.5
same,SPOT peptide array binding signal intensity,ScCyk3,5
same,SPOT peptide array binding signal intensity,ScFus1,463
same,SPOT peptide array binding signal intensity,ScHof1,0.75
same,SPOT peptide array binding signal intensity,ScHse1,99.5
same,SPOT peptide array binding signal intensity,ScLsb1,39.8
same,SPOT peptide array binding signal intensity,ScLsb2,18
same,SPOT peptide array binding signal intensity,ScLsb3,742
same,SPOT peptide array binding signal intensity,ScLsb4,142
same,SPOT peptide array binding signal intensity,ScMyo3,142
same,SPOT peptide array binding signal intensity,ScMyo5,47.2
same,SPOT peptide array binding signal intensity,ScNbp2,2300
same,SPOT peptide array binding signal intensity,ScPex13,464
same,SPOT peptide array binding signal intensity,ScRvs167,123
same,SPOT peptide array binding signal intensity,ScSho1,634
same,SPOT peptide array binding signal intensity,ScSla1-D1-D2,653
same,SPOT peptide array binding signal intensity,ScSla1-D3,270
same,SPOT peptide array binding signal intensity,SpAbp1-D1,177
same,SPOT peptide array binding signal intensity,SpBbc1,6.75
same,SPOT peptide array binding signal intensity,SpBzz1-D1,1270
same,SPOT peptide array binding signal intensity,SpBzz1-D2,79.2
same,SPOT peptide array binding signal intensity,SpCyk3,9
same,SPOT peptide array binding signal intensity,SpHof1,19.5
same,SPOT peptide array binding signal intensity,SpHof1-2,27
same,SPOT peptide array binding signal intensity,SpHof1-3,139
same,SPOT peptide array binding signal intensity,SpHse1,70
same,SPOT peptide array binding signal intensity,SpLsb1,9.75
same,SPOT peptide array binding signal intensity,SpLsb4,1060
same,SPOT peptide array binding signal intensity,SpMyo1,224
same,SPOT peptide array binding signal intensity,SpNbp2,146
same,SPOT peptide array binding signal intensity,SpPex13,17
same,SPOT peptide array binding signal intensity,SpRvs167,92.3
same,SPOT peptide array binding signal intensity,SpSla1-D1-D2,17
same,SPOT peptide array binding signal intensity,SpSla1-D3,138
